Measurements: the supplement of paper PMC12494721
Where a name gives a salt, the structure may show the parent alone.

Tested on: Clostridium sporogenes DSM 1664
Assay: growth (OD595) fold change vs plate DMSO controls (fold change (ratio)); higher = more growth
Conditions: incubation time: 27 h, anaerobic, 37 °C
Summary of the method: (§1)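 Growth is calculated as fold change against the median of the DMSO control wells on each plate. Readings at 595 nm from anaerobic mGAM cultures (96-well, 27 h, 37 °C) were blank-subtracted, background-corrected with 20 µM compound solutions in water, and converted to OD by a calibration factor of 5. Fold changes above 1.5 were recorded as NA, and results are means of 2 biological replicates.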

Structure (SMILES)	growth
CCOC(=O)C1=C(C)NC(C)=C(C(=O)OC)C1c1cccc([N+](=O)[O-])c1 (stereo not given) [Nitrendipine] (20 µM)	1.04
CCCSS/C(CCO)=C(/C)N(C=O)Cc1cnc(C)nc1N [Prosultiamine] (20 µM)	0.945
CC(C)NCC(O)c1ccc(NS(C)(=O)=O)cc1 (stereo not given) [Sotalol hydrochloride] (20 µM)	0.907
NC(=O)OCC(O)COc1ccc(Cl)cc1 (stereo not given) [Chlorphensin carbamate] (20 µM)	1.02
C[C@]12CC[C@H]3[C@@H](CCC4=CC(=O)CC[C@@]43C)[C@@H]1CC[C@@H]2C(=O)CO [Deoxycorticosterone] (20 µM)	1.18
OC(CCCN1CCCCC1)(c1ccccc1)c1ccccc1 [Diphenidol hydrochloride] (20 µM)	1.03
Cc1cccc(Nc2ccncc2S(=O)(=O)NC(=O)NC(C)C)c1 [Torsemide] (20 µM)	1.09
CCN(CC)C(=O)Nc1ccc(OCC(O)CNC(C)(C)C)c(C(C)=O)c1 (stereo not given) [Celiprolol hydrochloride] (20 µM)	1.03
CC(NCCC(c1ccccc1)c1ccccc1)c1ccccc1 (stereo not given) [Fendiline hydrochloride] (20 µM)	0.961
Oc1c(I)cc(Cl)c2cccnc12 [Clioquinol] (20 µM)	0.876
CCCCC1=NC2(CCCC2)C(=O)N1Cc1ccc(-c2ccccc2-c2nnn[nH]2)cc1 [Irbesartan] (20 µM)	1.11
CCc1ccc(C(=O)C(C)CN2CCCCC2)cc1 (stereo not given) [Eperisone Hydrochloride] (20 µM)	1.04
CCn1cc(C(=O)O)c(=O)c2cc(F)c(N3CCNC(C)C3)c(F)c21 (stereo not given) [Lomefloxacin hydrochloride] (20 µM)	0.0338
CC(C)OC(=O)C(C)(C)Oc1ccc(C(=O)c2ccc(Cl)cc2)cc1 [Fenofibrate] (20 µM)	1.12
CN1CCCN=C1/C=C/c1cccc(O)c1 [Oxantel pamoate] (20 µM)	1.1
CO/N=C(\C(=O)N[C@@H]1C(=O)N2C(C(=O)[O-])=C(C[n+]3cccc4c3CCC4)CS[C@H]12)c1csc(N)n1 [Cefpirome sulfate] (20 µM)	0.00168
C[C@H]1C[C@H]2[C@@H]3CCC4=CC(=O)C=C[C@]4(C)[C@@]3(F)[C@@H](O)C[C@]2(C)[C@@]1(O)C(=O)CO [Betamethasone] (20 µM)	1.02
Cc1cc(NS(=O)(=O)c2ccc(N)cc2)no1 [Sulfamethoxazole] (20 µM)	1.01
Fc1ccc(C(c2ccc(F)cc2)N2CCN(C/C=C/c3ccccc3)CC2)cc1 [Flunarizine dihydrochloride] (20 µM)	1.15
CN1CCN(CCCN2c3ccccc3Sc3ccc(S(=O)(=O)N(C)C)cc32)CC1 [Thioproperazine dimesylate] (20 µM)	0.886
Cn1c(=O)c2nc[nH]c2n(C)c1=O [Theophylline monohydrate] (20 µM)	1.19
COC(=O)C1=C(C)NC(C)=C(C(=O)OC)C1c1ccccc1[N+](=O)[O-] [Nifedipine] (20 µM)	1.07
O=C(NCc1ncc(C(F)(F)F)cc1Cl)c1c(Cl)cccc1Cl (20 µM)	1
CC(=O)Oc1ccccc1C(=O)Nc1ncc([N+](=O)[O-])s1 [Nitazoxanide] (20 µM)	0.00234
CC(=O)CCCCn1c(=O)c2c(ncn2C)n(C)c1=O [Pentoxifylline] (20 µM)	1.01
CN(C)CCc1c[nH]c2ccc(Cn3cncn3)cc12 [Rizatriptan benzoate] (20 µM)	0.987

Tested on: Escherichia coli IAI1
Assay: as above
Conditions: incubation time: 27 h, anaerobic, 37 °C
Summary of the method: as §1

Structure (SMILES)	growth
CNC(=C[N+](=O)[O-])NCCSCc1ccc(CN(C)C)o1 [Ranitidine hydrochloride] (20 µM)	1.01
C/C(O)=C(\C#N)C(=O)Nc1ccc(C(F)(F)F)cc1 [Teriflunomide] (20 µM)	1.02
Cc1ccsc1/C=C/C1=NCCCN1C [Morantel tartrate] (20 µM)	1.07
CCCCOCCOCCOCc1cc2c(cc1CCC)OCO2 (20 µM)	1.02
CC(C)C(=O)Nc1ccc([N+](=O)[O-])c(C(F)(F)F)c1 [Flutamide] (20 µM)	1
N=c1nc(N2CCCCC2)cc(N)n1O [Minoxidil] (20 µM)	0.963
C[C@]12CCC3=C4CCC(=O)C=C4CC[C@H]3[C@@H]1CC[C@@]2(O)CC#N [Dienogest] (20 µM)	0.536
CN(Cc1cnc2nc(N)nc(N)c2n1)c1ccc(C(=O)N[C@@H](CCC(=O)O)C(=O)O)cc1 [Amethopterin] (20 µM)	1.02
NC(=O)C1CO1 (stereo not given) [Glycidamide] (20 µM)	0.992
O=C1[C@H]2CCCC[C@H]2C(=O)N1CCCCN1CCN(c2nsc3ccccc23)CC1 [Perospirone hydrochloride] (20 µM)	0.968
C=C1[C@H](CO)[C@@H](O)C[C@@H]1n1cnc2c(=O)[nH]c(N)nc21 [Entecavir] (20 µM)	0.934
O=c1n(CCCN2CCN(c3cccc(Cl)c3)CC2)nc2ccccn12 [Trazodone hydrochloride] (20 µM)	0.982
CC(=O)Nc1nnc(S(N)(=O)=O)s1 [Acetazolamide] (20 µM)	0.95
CCOC(=O)C1=C(C)NC(C)=C(C(=O)OC)C1c1cccc([N+](=O)[O-])c1 (stereo not given) [Nitrendipine] (20 µM)	1.01
CCCSS/C(CCO)=C(/C)N(C=O)Cc1cnc(C)nc1N [Prosultiamine] (20 µM)	1.01
CC(C)NCC(O)c1ccc(NS(C)(=O)=O)cc1 (stereo not given) [Sotalol hydrochloride] (20 µM)	0.97
NC(=O)OCC(O)COc1ccc(Cl)cc1 (stereo not given) [Chlorphensin carbamate] (20 µM)	1.02
C[C@]12CC[C@H]3[C@@H](CCC4=CC(=O)CC[C@@]43C)[C@@H]1CC[C@@H]2C(=O)CO [Deoxycorticosterone] (20 µM)	1.09
OC(CCCN1CCCCC1)(c1ccccc1)c1ccccc1 [Diphenidol hydrochloride] (20 µM)	1.08
Cc1cccc(Nc2ccncc2S(=O)(=O)NC(=O)NC(C)C)c1 [Torsemide] (20 µM)	1.07

Structure (SMILES)	growth
CCN(CC)C(=O)Nc1ccc(OCC(O)CNC(C)(C)C)c(C(C)=O)c1 (stereo not given) [Celiprolol hydrochloride] (20 µM)	0.981
CC(NCCC(c1ccccc1)c1ccccc1)c1ccccc1 (stereo not given) [Fendiline hydrochloride] (20 µM)	0.952
Oc1c(I)cc(Cl)c2cccnc12 [Clioquinol] (20 µM)	0.817
CCCCC1=NC2(CCCC2)C(=O)N1Cc1ccc(-c2ccccc2-c2nnn[nH]2)cc1 [Irbesartan] (20 µM)	1.03
CCc1ccc(C(=O)C(C)CN2CCCCC2)cc1 (stereo not given) [Eperisone Hydrochloride] (20 µM)	0.959
CCn1cc(C(=O)O)c(=O)c2cc(F)c(N3CCNC(C)C3)c(F)c21 (stereo not given) [Lomefloxacin hydrochloride] (20 µM)	0.0575
CC(C)OC(=O)C(C)(C)Oc1ccc(C(=O)c2ccc(Cl)cc2)cc1 [Fenofibrate] (20 µM)	1.04
CN1CCCN=C1/C=C/c1cccc(O)c1 [Oxantel pamoate] (20 µM)	1.04
CO/N=C(\C(=O)N[C@@H]1C(=O)N2C(C(=O)[O-])=C(C[n+]3cccc4c3CCC4)CS[C@H]12)c1csc(N)n1 [Cefpirome sulfate] (20 µM)	0.00447
C[C@H]1C[C@H]2[C@@H]3CCC4=CC(=O)C=C[C@]4(C)[C@@]3(F)[C@@H](O)C[C@]2(C)[C@@]1(O)C(=O)CO [Betamethasone] (20 µM)	1.02
Cc1cc(NS(=O)(=O)c2ccc(N)cc2)no1 [Sulfamethoxazole] (20 µM)	1.11
Fc1ccc(C(c2ccc(F)cc2)N2CCN(C/C=C/c3ccccc3)CC2)cc1 [Flunarizine dihydrochloride] (20 µM)	1.05
CN1CCN(CCCN2c3ccccc3Sc3ccc(S(=O)(=O)N(C)C)cc32)CC1 [Thioproperazine dimesylate] (20 µM)	0.986
Cn1c(=O)c2nc[nH]c2n(C)c1=O [Theophylline monohydrate] (20 µM)	1.11
COC(=O)C1=C(C)NC(C)=C(C(=O)OC)C1c1ccccc1[N+](=O)[O-] [Nifedipine] (20 µM)	1.12
O=C(NCc1ncc(C(F)(F)F)cc1Cl)c1c(Cl)cccc1Cl (20 µM)	0.98
CC(=O)Oc1ccccc1C(=O)Nc1ncc([N+](=O)[O-])s1 [Nitazoxanide] (20 µM)	0.925
CC(=O)CCCCn1c(=O)c2c(ncn2C)n(C)c1=O [Pentoxifylline] (20 µM)	0.995
CN(C)CCc1c[nH]c2ccc(Cn3cncn3)cc12 [Rizatriptan benzoate] (20 µM)	0.971
